Assay [1] addresses human Retinoic Acid Receptor gamma (RARg), RARG (gene 5916) (UniProt P13631). Kind of assay: ATG_RARg_TRANS: Attagene TRANS-FACTORIAL HepG2 Assay for human Retinoic Acid Receptor gamma (RARg) (AID 2283009; active = hit-call score of the fitted dose curve at least 0.9, where 1 is the maximum). The gist of the method:
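HepG2 transiently transfected with GAL4-UAS reporter units and chimeric NR-Gal4 constructs; 24 h compound exposure. Reporter mRNA quantified by RT-PCR, FAM labeling, HpaI digestion and capillary electrophoresis; gain-of-signal versus DMSO.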

For assay [2], the target named is Retinoic acid receptor RXR-alpha (Homo sapiens) (UniProt P19793). Kind of assay: ATG_RXRa_TRANS: Attagene TRANS-FACTORIAL HepG2 Assay for human Retinoid X Receptor alpha (RXRa) (AID 2283012; active = hit-call score of the fitted dose curve at least 0.9, where 1 is the maximum). The gist of the method:
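HepG2 cells transiently transfected with GAL4-UAS reporter units and chimeric RXRa-Gal4 protein, treated 24 h. Reporter mRNA measured by RT-PCR, fluorescent labelling, HpaI digestion and capillary electrophoresis. Induction fitted against DMSO.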

Read-out in assay [3]: E-selectin (Homo sapiens) (UniProt P16581)
Kind of assay: BSK_3C_Eselectin: BioMAP Diversity Plus: 3C Assay for Eselectin Biomarker Activity (AID 2283015). The conditions noted are these: primary human endothelial cells (HUVEC); actives raise or lower the signal. Summed up:
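HUVEC, 3C stimulation; compound exposure 24 h; E-selectin by ELISA; gain- or loss-of-signal fitted bidirectionally vs DMSO baseline.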

Read-out in assay [4]: Interleukin-1 alpha (IL1a), IL1A (gene 3552)
Kind of assay: BSK_BE3C_IL1a: BioMAP Diversity Plus: BE3C Assay for Interleukin-1 alpha (IL1a) Biomarker Activity (AID 2283016). The conditions noted are these: primary human bronchial epithelial cells; actives raise or lower the signal. The gist of the method:
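Human primary bronchial epithelial cells, 24 h chemical exposure; IL-1a quantified by ELISA, fitted bidirectionally against DMSO. Cytotoxicity assessed in parallel by SRB total-protein staining at the time of measurement.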

Read-out in assay [5]: Monocyte Chemoattractant Protein-1 (MCP1), CCL2 (gene 6347)
Kind of assay: BSK_3C_MCP1: BioMAP Diversity Plus: 3C Assay for Monocyte Chemoattractant Protein-1 (MCP1) Biomarker Activity (AID 2283017). The conditions noted are these: primary human endothelial cells (HUVEC); actives raise or lower the signal. The gist of the method:
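HUVEC, 3C system; 24 h chemical exposure; MCP-1 by ELISA; bidirectional curve fit vs DMSO baseline.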

Read-out in assay [6]: Monocyte Chemoattractant Protein-1 (MCP1), CCL2 (gene 6347)
Kind of assay: BSK_4H_MCP1: BioMAP Diversity Plus: 4H Assay for Monocyte Chemoattractant Protein-1 (MCP1) Biomarker Activity (AID 2283018). The conditions noted are these: primary human endothelial cells (HUVEC); actives raise or lower the signal. Summed up:
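Human umbilical vein endothelial cells (4H system) exposed to chemicals for 24 h in 96-well format. MCP-1 measured by ELISA; bidirectional fitting against DMSO, with SRB total-protein staining in parallel cultures for cytotoxicity.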

Read-out in assay [7]: Human Leukocyte Antigen - DR isotype (HLADR), HLA-DRA (gene 3122)
Kind of assay: BSK_3C_HLADR: BioMAP Diversity Plus: 3C Assay for Human Leukocyte Antigen - DR isotype (HLADR) Biomarker Activity (AID 2283019).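 For outcome: ELISA of cell-surface HLA-DR on HUVEC 24 h after dosing.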 The conditions noted are these: primary human endothelial cells (HUVEC); actives raise or lower the signal. Summed up: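 HUVEC, 3C stimulation, 24 h post-dose; HLA-DR by ELISA; bidirectional curve fit vs DMSO baseline; gain or loss of signal scored.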

Read-out in assay [8]: Interleukin-8 (IL8), CXCL8 (gene 3576)
Kind of assay: BSK_3C_IL8: BioMAP Diversity Plus: 3C Assay for Interleukin-8 (IL8) Biomarker Activity (AID 2283020). The conditions noted are these: primary human endothelial cells (HUVEC); actives raise or lower the signal. The gist of the method: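 Primary human umbilical vein endothelial cells were dosed for 24 h. IL-8 was quantified by ELISA and fitted bidirectionally against DMSO. Cytotoxicity was assessed in parallel cultures by SRB staining at 560 nm.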

Read-out in assay [9]: Monokine induced gamma interferon (MIG), CXCL9 (gene 4283)
Kind of assay: BSK_3C_MIG: BioMAP Diversity Plus: 3C Assay for Monokine induced gamma interferon (MIG) Biomarker Activity (AID 2283021). The conditions noted are these: primary human endothelial cells (HUVEC); actives raise or lower the signal. The gist of the method:
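HUVEC primary endothelial cultures dosed with chemical; MIG quantified by ELISA at 24 h. Data fitted bidirectionally against DMSO control, with parallel SRB total-protein staining for cytotoxicity.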

A short description of assay [10]: BSK_3C_SRB: Viability Assessment in the BioMAP Diversity Plus: 3C Assay (AID 2283023).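 Note: fitted both ways against DMSO so a hit may be signal rise or drop.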 The note with it: primary human endothelial cells (HUVEC). Summed up:
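HUVEC, 24 h post-dose; 10% TCA fix, 0.1% SRB stain, A560 nm. Bidirectional curve fit vs DMSO negative control.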

Read-out in assay [11]: Matrix Metallopeptidase 1 (MMP1), MMP1 (gene 4312)
Kind of assay: BSK_BE3C_MMP1: BioMAP Diversity Plus: BE3C Assay for Matrix Metallopeptidase 1 (MMP1) Biomarker Activity (AID 2283024). The note with it: primary human bronchial epithelial cells; actives raise or lower the signal. The gist of the method:
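Human primary bronchial epithelial cells (BE3C system) dosed for 24 h; MMP-1 quantified by ELISA. Bidirectional fit against DMSO; cytotoxicity tracked in parallel cultures by SRB total-protein staining.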

Assay [12] is described as follows: BSK_3C_Vis: BioMAP Diversity Plus: 3C Assay for Morphology Visualization (AID 2283025).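 For AC50: light microscopy image of cell morphology used as background control.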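 Note: fitted both ways so gain or loss versus DMSO counts.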 The note with it: primary human endothelial cells (HUVEC). The gist of the method:
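Human umbilical vein endothelial cell morphology was inspected by light microscopy 24 h after chemical dosing; scored bidirectionally relative to DMSO.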

Assay [13] is described as follows: BSK_4H_SRB: Viability Assessment in the BioMAP Diversity Plus: 4H Assay (AID 2283027).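 For AC50: curves fitted both ways versus DMSO so AC50 may be loss or gain.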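 Note: cells exposed to compound for 24 h before staining.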 The conditions noted are these: primary human endothelial cells (HUVEC). The gist of the method: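 Human umbilical vein endothelial cells, 24 h after chemical dosing; total protein measured by 0.1% sulforhodamine B staining after 10% TCA fixation, read at 560 nm. Bidirectional fitting against DMSO.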

Assay [14] in a line: BSK_BE3C_SRB: Viability Assessment in the BioMAP Diversity Plus: BE3C Assay (AID 2283028). The note with it: primary human bronchial epithelial cells. Summed up: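 Primary human bronchial epithelium; chemical dosing, 24 h; 10% TCA fix, 0.1% SRB stain, A560; bidirectional fit vs DMSO baseline.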
The target of assay [15] is human RAR-related Orphan Receptor gamma (RORg), RORC (gene 6097) (UniProt P51449). Kind of assay: ATG_RORg_TRANS: Attagene TRANS-FACTORIAL HepG2 Assay for human RAR-related Orphan Receptor gamma (RORg) (AID 2283011; active = hit-call score of the fitted dose curve at least 0.9, where 1 is the maximum). The gist of the method: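 Transient MRTU transfection of HepG2 (TRANS format, exogenous NR-Gal4 chimera). 24 h dosing. Total RNA → oligo(dT) RT → PCR → 6-FAM labelling → HpaI cut → CE. Gain vs DMSO.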

Assay [16] has as its target human Retinoid X Receptor beta (RXRb), RXRB (gene 6257) (UniProt P28702). Kind of assay: ATG_RXRb_TRANS: Attagene TRANS-FACTORIAL HepG2 Assay for human Retinoid X Receptor beta (RXRb) (AID 2283013; active = hit-call score of the fitted dose curve at least 0.9, where 1 is the maximum). The gist of the method: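 HepG2 cells were transiently transfected with multiplexed GAL4-UAS reporters and a chimeric RXRb-Gal4 construct, then exposed for 24 h. Reporter mRNA was quantified by RT-PCR, FAM labeling, HpaI digestion and capillary electrophoresis; gain of signal was scored against DMSO.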

The target in assay [17] is human Vitamin D Receptor (VDR), VDR (gene 7421) (UniProt P11473). Kind of assay: ATG_VDR_TRANS: Attagene TRANS-FACTORIAL HepG2 Assay for human Vitamin D Receptor (VDR) (AID 2283022; active = hit-call score of the fitted dose curve at least 0.9, where 1 is the maximum). Summed up:
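RT-PCR/capillary electrophoresis read-out of reporter mRNA induction in transiently transfected HepG2; 24 h dosing; chimeric NR-Gal4 (TRANS format); gain-of-signal fit against DMSO baseline.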

Read-out in assay [18]: Pselectin, SELP (gene 6403)
Kind of assay: BSK_4H_Pselectin: BioMAP Diversity Plus: 4H Assay for Pselectin Biomarker Activity (AID 2283026). The conditions noted are these: primary human endothelial cells (HUVEC); actives raise or lower the signal. The gist of the method:
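Primary human umbilical vein endothelial cells were treated 24 h, and cell-surface P-selectin was then quantified by ELISA. Bidirectional fit versus DMSO; cytotoxicity checked in parallel cultures by SRB total-protein staining.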

The target in assay [19] is human Thyroid Receptor alpha (THRa1), THRA (gene 7067) (UniProt P10827). Kind of assay: ATG_THRa1_TRANS: Attagene TRANS-FACTORIAL HepG2 Assay for human Thyroid Receptor alpha (THRa1) (AID 2283014; active = hit-call score of the fitted dose curve at least 0.9, where 1 is the maximum). The gist of the method:
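Transient HepG2 transfection, NR-Gal4 chimera driving GAL4-UAS reporters; 24 h compound exposure; total RNA, oligo(dT) RT, PCR, fluorescent primer extension, capillary electrophoresis. Upward direction vs DMSO control.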

The target of assay [20] is human RAR-related Orphan Receptor beta (RORb), RORB (gene 6096) (UniProt Q92753). Kind of assay: ATG_RORb_TRANS: Attagene TRANS-FACTORIAL HepG2 Assay for human RAR-related Orphan Receptor beta (RORb) (AID 2283010; active = hit-call score of the fitted dose curve at least 0.9, where 1 is the maximum). Summed up: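 HepG2 cells transiently transfected with GAL4-UAS reporter units expressing chimeric NR-Gal4 protein; reporter mRNA measured 24 h after dosing by RT-PCR, 6-FAM labelling and capillary electrophoresis. Gain-of-signal fitted relative to DMSO baseline.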

Inconclusive results are not listed. Active and inactive are the calls of the source. Rule for the calls, unless noted: active = hit-call score of the fitted dose curve at least 0.9, where 1 is the maximum; inactive = score below 0.9.

E-selectin (Homo sapiens), sequence (P16581 whole entry, looked up): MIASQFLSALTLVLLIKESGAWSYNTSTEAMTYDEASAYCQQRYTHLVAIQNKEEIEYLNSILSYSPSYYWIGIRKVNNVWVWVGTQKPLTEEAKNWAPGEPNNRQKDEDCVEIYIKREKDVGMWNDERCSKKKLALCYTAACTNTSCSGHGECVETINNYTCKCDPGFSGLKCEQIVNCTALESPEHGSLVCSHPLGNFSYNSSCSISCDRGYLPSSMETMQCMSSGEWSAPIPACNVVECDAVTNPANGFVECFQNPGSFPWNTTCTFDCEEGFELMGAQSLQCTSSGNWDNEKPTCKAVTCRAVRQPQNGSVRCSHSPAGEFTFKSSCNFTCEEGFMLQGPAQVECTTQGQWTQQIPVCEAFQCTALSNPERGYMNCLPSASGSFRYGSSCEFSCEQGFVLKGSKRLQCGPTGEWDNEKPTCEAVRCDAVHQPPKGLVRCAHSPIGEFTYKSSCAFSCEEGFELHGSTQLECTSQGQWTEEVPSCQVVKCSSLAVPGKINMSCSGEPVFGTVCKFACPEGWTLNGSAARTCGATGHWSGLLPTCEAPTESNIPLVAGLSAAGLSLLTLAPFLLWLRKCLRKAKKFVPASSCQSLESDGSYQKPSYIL
Retinoic acid receptor RXR-alpha (Homo sapiens), sequence (P19793 whole entry, looked up, the tested form may be a part): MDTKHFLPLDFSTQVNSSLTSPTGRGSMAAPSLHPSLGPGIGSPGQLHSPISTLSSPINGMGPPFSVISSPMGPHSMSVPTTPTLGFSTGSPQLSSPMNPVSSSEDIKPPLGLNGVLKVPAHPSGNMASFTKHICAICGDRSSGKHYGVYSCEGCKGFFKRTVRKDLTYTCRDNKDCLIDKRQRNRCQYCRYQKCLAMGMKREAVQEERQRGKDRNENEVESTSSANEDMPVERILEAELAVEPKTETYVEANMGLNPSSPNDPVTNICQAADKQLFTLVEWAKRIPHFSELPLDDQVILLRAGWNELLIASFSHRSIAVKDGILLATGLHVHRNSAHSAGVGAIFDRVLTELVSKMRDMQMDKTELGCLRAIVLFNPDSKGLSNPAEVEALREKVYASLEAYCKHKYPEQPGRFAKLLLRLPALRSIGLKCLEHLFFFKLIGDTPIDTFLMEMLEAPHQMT
human Retinoid X Receptor beta (RXRb), RXRB (gene 6257), sequence (P28702 whole entry, looked up, the tested form may be a part): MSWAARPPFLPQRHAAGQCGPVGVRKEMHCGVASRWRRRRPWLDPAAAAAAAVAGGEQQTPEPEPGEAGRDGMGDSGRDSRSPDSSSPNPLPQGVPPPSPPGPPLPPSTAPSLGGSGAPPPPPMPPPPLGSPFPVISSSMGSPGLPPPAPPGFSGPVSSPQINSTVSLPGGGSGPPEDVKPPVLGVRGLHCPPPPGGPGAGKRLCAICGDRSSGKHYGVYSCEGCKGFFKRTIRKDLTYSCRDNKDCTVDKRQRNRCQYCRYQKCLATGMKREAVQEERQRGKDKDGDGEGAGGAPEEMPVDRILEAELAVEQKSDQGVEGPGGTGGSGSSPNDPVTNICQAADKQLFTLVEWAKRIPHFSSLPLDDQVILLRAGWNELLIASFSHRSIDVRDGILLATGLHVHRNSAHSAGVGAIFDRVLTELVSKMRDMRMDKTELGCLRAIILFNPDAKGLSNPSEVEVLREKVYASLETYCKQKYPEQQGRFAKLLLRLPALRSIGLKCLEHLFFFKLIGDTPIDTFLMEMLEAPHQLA
human Retinoic Acid Receptor gamma (RARg), RARG (gene 5916), sequence (P13631 whole entry, looked up, the tested form may be a part): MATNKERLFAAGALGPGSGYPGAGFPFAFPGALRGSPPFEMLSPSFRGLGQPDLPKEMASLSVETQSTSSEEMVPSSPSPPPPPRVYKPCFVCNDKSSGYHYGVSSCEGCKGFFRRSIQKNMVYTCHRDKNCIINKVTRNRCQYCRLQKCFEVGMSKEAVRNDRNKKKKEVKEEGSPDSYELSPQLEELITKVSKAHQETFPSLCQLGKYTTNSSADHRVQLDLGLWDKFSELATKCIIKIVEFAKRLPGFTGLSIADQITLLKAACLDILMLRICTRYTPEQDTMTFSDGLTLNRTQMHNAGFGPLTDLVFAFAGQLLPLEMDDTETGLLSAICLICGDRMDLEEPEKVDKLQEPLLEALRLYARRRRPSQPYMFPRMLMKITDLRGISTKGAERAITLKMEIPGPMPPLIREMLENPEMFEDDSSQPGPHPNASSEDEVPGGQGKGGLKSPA
human Thyroid Receptor alpha (THRa1), THRA (gene 7067), sequence (P10827 whole entry, looked up, the tested form may be a part): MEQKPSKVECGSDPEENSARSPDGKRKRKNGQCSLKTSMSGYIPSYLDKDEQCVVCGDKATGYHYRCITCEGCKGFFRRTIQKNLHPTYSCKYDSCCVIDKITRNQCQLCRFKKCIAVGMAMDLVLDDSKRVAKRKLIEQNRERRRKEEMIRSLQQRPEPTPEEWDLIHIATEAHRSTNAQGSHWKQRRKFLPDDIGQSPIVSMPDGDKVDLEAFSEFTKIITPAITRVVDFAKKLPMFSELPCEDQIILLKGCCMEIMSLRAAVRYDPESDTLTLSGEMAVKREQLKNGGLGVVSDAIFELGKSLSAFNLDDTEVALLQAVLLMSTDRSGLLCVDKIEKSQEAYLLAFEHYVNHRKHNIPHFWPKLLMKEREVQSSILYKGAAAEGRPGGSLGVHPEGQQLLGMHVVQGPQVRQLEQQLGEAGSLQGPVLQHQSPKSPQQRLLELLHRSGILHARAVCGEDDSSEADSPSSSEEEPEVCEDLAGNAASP
human Vitamin D Receptor (VDR), VDR (gene 7421), sequence (P11473 whole entry, looked up, the tested form may be a part): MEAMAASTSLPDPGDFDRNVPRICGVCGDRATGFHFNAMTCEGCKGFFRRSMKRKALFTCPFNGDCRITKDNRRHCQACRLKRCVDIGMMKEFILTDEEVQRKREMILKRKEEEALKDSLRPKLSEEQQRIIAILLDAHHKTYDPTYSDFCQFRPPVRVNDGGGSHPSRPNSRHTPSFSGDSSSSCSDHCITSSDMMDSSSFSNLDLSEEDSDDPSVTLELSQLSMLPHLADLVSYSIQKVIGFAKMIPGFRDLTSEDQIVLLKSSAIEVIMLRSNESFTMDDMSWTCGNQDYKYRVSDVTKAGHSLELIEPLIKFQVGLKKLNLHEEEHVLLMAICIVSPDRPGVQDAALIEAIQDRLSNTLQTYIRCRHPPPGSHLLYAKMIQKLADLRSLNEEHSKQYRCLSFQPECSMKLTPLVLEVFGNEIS
human RAR-related Orphan Receptor gamma (RORg), RORC (gene 6097), sequence (P51449 whole entry, looked up, the tested form may be a part): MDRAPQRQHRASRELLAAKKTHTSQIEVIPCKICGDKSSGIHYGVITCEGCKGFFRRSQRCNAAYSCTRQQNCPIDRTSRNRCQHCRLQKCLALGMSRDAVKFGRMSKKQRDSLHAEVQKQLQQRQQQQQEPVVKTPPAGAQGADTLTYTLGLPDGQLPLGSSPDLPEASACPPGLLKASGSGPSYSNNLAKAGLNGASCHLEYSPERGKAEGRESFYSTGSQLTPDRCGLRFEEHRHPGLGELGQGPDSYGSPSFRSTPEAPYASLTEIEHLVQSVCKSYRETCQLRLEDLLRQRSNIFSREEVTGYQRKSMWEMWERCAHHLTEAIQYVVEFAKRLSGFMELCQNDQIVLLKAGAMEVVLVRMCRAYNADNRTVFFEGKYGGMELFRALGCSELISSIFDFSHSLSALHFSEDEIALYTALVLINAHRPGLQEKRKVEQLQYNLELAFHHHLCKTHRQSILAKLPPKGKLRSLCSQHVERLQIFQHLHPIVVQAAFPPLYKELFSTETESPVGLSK
human RAR-related Orphan Receptor beta (RORb), RORB (gene 6096), sequence (Q92753 whole entry, looked up, the tested form may be a part): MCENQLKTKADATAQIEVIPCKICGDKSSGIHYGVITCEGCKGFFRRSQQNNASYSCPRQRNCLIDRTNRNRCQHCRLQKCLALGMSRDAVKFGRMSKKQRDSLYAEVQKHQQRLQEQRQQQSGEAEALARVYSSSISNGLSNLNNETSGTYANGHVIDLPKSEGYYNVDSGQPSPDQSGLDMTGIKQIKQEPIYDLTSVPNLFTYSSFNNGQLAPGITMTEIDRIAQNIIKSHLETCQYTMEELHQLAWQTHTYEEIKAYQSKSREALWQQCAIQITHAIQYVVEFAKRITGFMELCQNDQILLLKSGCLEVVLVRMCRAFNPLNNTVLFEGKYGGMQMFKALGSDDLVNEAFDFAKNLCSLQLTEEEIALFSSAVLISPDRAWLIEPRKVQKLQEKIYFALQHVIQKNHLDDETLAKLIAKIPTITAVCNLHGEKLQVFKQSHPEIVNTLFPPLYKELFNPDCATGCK

With `Cn1sc(Cl)cc1=O`, the outcome in assay [1], in assay [2], in assay [3], in assay [4], in assay [5] and in [6] was inactive. In addition, the outcome in assay [8], in [9], in assay [10], in assay [11], in [12] and in [13] was inactive. The result in assay [14] was inactive. Further, the AC50 in [7] is 29.9 µM (active).
Consider `BrCCBr`, for which the result in [1], in assay [15], in assay [2], in assay [3], in assay [4] and in [6] was inactive. Moreover, the outcome in [7], in [8], in [9], in assay [17], in assay [10] and in assay [11] was inactive. The result in assay [12], in [18], in [13] and in assay [14] was inactive. In assay [16], the AC50 is 48.2 µM (active).
Consider `COP(=S)(OC)Oc1ccc(Sc2ccc(OP(=S)(OC)OC)cc2)cc1`, for which the molecule was classed as inactive in assay [1], in [15], in [2], in [9], in assay [17] and in [11]. In addition, the outcome in assay [14] was inactive. The concentration at half-maximal activity (AC50) was 26.5 µM (active) in assay [3]; 7.5 µM (active) in assay [4]; 11.8 µM (active) in assay [6]; 28.5 µM (active) in assay [7]; 7.51 µM (active) in assay [8]; 20 µM (active) in assay [10]. Also, the AC50 in assay [12] is 13.6 µM (active); in [13], 9.79 µM (active).
`Cc1ccc2ccccc2c1C`: the result in [1], in [2] and in assay [19] was inactive.
As for `CC(=O)C=C(C)C`, the molecule was classed as inactive in assay [1], in [20], in assay [2] and in assay [17].
In the case of `Fc1ccc(C2(Cn3cncn3)OC2c2ccccc2Cl)cc1` (stereo not drawn), the outcome in assay [1], in assay [2] and in assay [17] was inactive.
In the case of `O=[N+]([O-])c1c(Cl)c(Cl)cc(Cl)c1Cl`, the call in [1] and in assay [2] was inactive. The AC50 in assay [16] is 32.9 µM (active).
Turning to `O=P(O)(O)CN(CP(=O)(O)O)CP(=O)(O)O`, the outcome in assay [1], in assay [15], in assay [2], in [16], in assay [19] and in assay [17] was inactive.
Turning to `CCSC(C)CC1CC(=O)C(C(CC)=NOC/C=C/Cl)=C(O)C1` (stereo not drawn), the result in assay [1], in [2], in assay [19], in [3], in assay [4] and in assay [5] was inactive. Also, the result in assay [6], in assay [7], in [8], in assay [9], in [10] and in assay [11] was inactive. Also, the outcome in assay [12], in assay [18], in [13] and in [14] was inactive.
For the molecule `CC(C)c1cccc(C(C)C)c1O`, the molecule was called inactive in [1], in assay [2], in [19] and in assay [17].
As to `CCCCCCCCCl`, the molecule was called inactive in assay [1], in [2] and in assay [16].
Turning to `CCC(=O)C(CC(C)N(C)C)(c1ccccc1)c1ccccc1` (stereo not drawn), the result in [1], in [2], in assay [3], in [4], in assay [5] and in assay [6] was inactive. The outcome in assay [7], in [8], in assay [9], in [10], in assay [11] and in assay [12] was inactive. The result in [18], in assay [13] and in assay [14] was inactive.

As usually defined, the AC50 is the concentration giving half of the maximal activity seen.

The record behind these values is PubChem BioAssay (EPA / NIEHS).
